{"source": "PubChem BioAssay AID680", "about": "(PCMD, 2007)", "note": "Among all 62,000 compounds or so, about 120 (0.19%) were called active. This is one part of a sample in which actives are shown more often than they occur. Values without a mark were called inactive. Cut-off read from the data, not from the text of the source: active = inhibition above about 20% (passing the limit was not always enough); inactive = the rest."}
{"target": "Coagulation factor XI (Homo sapiens) (UniProt P03951)", "sequence (P03951 19-387 limits assumed)": "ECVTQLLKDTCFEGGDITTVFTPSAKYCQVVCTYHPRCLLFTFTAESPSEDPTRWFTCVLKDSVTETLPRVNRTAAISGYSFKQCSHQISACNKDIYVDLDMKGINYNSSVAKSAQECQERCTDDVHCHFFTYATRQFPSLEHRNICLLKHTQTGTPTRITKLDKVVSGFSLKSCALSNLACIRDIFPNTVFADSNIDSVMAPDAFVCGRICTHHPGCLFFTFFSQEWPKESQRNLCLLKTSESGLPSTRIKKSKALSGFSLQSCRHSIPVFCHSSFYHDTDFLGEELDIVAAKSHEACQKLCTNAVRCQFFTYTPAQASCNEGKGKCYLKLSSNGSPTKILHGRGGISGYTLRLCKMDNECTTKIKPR", "sequence (P03951 388-625 limits assumed)": "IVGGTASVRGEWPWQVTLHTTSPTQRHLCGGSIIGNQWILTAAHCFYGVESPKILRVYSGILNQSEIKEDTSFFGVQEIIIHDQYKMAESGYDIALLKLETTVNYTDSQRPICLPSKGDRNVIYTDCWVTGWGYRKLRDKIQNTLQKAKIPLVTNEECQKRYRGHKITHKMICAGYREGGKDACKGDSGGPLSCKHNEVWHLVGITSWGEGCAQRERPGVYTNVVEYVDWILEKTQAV", "assay": "FXIa protease inhibitors in compound pools, primary screen, biochemical, 10-compound mixtures (AID 680);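 note: each value is inhibition by a whole ten-compound pool holding the compound; 0% = enzyme with no mixture and 100% = wells lacking enzyme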", "conditions": "purified FXIa, fluorogenic substrate, pooled mixtures; at 5 µM; hits give high values", "units": {"inhibition": "%"}}
{"smiles": "CCOc1ccccc1NC(=O)C1CCN(S(=O)(=O)c2c(C)nn(C)c2C)CC1", "inhibition": 9}
{"smiles": "CCOC(=O)Nc1ccccc1N1C(=O)c2ccccc2C1=O", "inhibition": 7.59}
{"smiles": "Cc1ccc(S(=O)(=O)N(C)CC(=O)N2CCc3ccccc32)cc1", "inhibition": 4.38}
{"smiles": "Cc1cnc(C(=O)OCC(=O)Nc2ccc(Cl)cc2Cl)cn1", "inhibition": 6}
{"smiles": "CCOc1ccc(N=C2SC(C(=O)O)CC(=O)N2C)cc1", "note": "(stereo unspecified)", "inhibition": -15.5}
{"smiles": "O=S(=O)(NCCNS(=O)(=O)c1ccccc1)c1ccccc1", "inhibition": -3.77}
{"smiles": "O=C(CS(=O)(=O)c1cn(Cc2ccc(Cl)cc2)c2ccccc12)N1CCOCC1", "inhibition": -16.2}
{"smiles": "COc1ccc(Cc2nnnn2CC(=O)O)cc1", "inhibition": 3.18}
{"smiles": "COc1cc(=O)[nH]c(=O)n1C(=O)Cc1ccccc1", "inhibition": 2.34}
{"smiles": "c1ccc(COc2nsnc2N2CCOCC2)cc1", "inhibition": 11.9}
{"smiles": "CCOC(=O)Cn1c(CN(Cc2ccccc2)Cc2ccccc2)nc2c1c(=O)[nH]c(=O)n2C", "inhibition": -7.29}
{"smiles": "CCC(CC)C(=O)Nc1cc(C(=O)OC)cc(C(=O)OC)c1", "inhibition": -1.44}
{"smiles": "CCOCCOC(=O)C1=C(C)N(C)C(=O)NC1c1ccccc1F", "note": "(stereo unspecified)", "inhibition": 5}
{"smiles": "Cn1c(=NC(=O)c2cnccn2)sc2ccccc21", "inhibition": 5.25}
{"smiles": "Cc1c2cn[nH]c(=O)c2c(C)n1Cc1ccc(F)cc1", "inhibition": 3.31}
{"smiles": "CCOC(=O)N1CCC(O)(c2cc(C)c(C)cc2C)CC1", "inhibition": 9.28}
{"smiles": "CSc1ccc(S(=O)(=O)NCc2ccc(Cl)cc2)cc1", "inhibition": 7.5}
{"smiles": "Cc1sc2c(c1C)c(=O)n(-c1ccccc1)c1nncn21", "inhibition": 0.14}
{"smiles": "CCc1ccccc1N(CC(=O)NCCSCc1ccco1)S(C)(=O)=O", "inhibition": -9.75}
{"smiles": "O=c1c(-c2ccccc2)coc2c(CN3CCOCC3)c(O)ccc12", "inhibition": -0.725}
{"smiles": "COc1ccc(C)cc1NC(=O)CSc1nc(SC)ns1", "inhibition": 6.14}
